Laboratory results taken from publication PMC5700166.
Residue numbers refer to the chain shown, from its start.

Key:
Test in all cases: protein-binding microarray (PBM); PBM: ~300 nM protein, 6 mM HEPES pH 7.8, 80 mM KCl, 0.5 mM EDTA, 0.5 mM EGTA, 6% glycerol, 35 ng/ul poly-dIdC, 1% milk, 1 h, room temperature; Ap Aiptasia and Nv Nematostella (sea anemones) / Co Capsaspora / Aq Amphimedon (sponge) / Dm Drosophila / Hu human; RHD is the Rel homology domain; high values mean tight binding
Details in all cases: dsDNA, one strand shown
GST-Ap-NF-kB RHD = biological target: T1, GST-Ap-NF-kB RHD (Exaiptasia pallida (Aiptasia), UniProt A0A913YAJ5 2-422)
T1 sequence: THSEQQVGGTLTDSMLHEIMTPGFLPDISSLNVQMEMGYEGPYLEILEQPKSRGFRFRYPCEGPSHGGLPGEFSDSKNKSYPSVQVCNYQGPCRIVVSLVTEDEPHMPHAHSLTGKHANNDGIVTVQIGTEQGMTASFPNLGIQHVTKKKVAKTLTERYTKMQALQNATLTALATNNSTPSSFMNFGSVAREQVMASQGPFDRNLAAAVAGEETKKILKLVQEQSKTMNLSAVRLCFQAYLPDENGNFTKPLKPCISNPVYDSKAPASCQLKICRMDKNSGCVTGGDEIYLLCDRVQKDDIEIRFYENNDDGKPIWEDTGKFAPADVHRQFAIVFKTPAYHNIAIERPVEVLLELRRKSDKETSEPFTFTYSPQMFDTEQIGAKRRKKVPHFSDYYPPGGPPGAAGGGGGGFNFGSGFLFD

[1] = biological target: T2, GST-Nv-NF-kB (Cys allele) (Nematostella vectensis, UniProt E5G601 2-411)
T2 sequence: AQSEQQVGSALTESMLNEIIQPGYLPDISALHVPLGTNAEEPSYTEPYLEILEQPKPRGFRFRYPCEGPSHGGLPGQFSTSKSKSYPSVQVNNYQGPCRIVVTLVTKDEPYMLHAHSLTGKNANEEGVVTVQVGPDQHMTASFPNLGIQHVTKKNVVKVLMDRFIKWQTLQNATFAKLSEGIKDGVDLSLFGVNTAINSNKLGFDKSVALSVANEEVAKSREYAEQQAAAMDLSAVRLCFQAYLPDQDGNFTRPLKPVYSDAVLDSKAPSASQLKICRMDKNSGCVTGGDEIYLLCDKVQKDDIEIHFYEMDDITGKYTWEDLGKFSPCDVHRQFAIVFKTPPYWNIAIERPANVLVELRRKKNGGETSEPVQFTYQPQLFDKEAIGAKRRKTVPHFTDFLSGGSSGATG

[2] = biological target: T3, GST-Nv-NF-kB (Ser allele) (Nematostella vectensis, UniProt A7UNT2 2-411)
T3 sequence: T2 sequence with Q21R, C66S, S207N, E215Q, V217A, E225K, A268E, D399E

GST-Co-NF-kB = biological target: T4, GST-Co-NF-kB (Capsaspora owczarzaki, UniProt F1ARL5 200-546)
T4 sequence: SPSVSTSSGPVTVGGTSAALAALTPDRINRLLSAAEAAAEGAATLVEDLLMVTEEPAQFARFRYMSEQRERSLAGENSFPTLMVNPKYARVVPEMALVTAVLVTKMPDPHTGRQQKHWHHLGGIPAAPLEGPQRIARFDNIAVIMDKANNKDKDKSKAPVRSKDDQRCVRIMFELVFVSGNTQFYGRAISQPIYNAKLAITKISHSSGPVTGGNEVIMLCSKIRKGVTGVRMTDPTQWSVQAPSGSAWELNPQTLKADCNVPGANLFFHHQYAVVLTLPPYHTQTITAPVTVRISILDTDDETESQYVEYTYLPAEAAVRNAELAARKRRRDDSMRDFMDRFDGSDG

GST-Dm-Relish = biological target: T5, GST-Dm-Relish (Drosophila melanogaster, UniProt Q94527 99-473)
T5 sequence: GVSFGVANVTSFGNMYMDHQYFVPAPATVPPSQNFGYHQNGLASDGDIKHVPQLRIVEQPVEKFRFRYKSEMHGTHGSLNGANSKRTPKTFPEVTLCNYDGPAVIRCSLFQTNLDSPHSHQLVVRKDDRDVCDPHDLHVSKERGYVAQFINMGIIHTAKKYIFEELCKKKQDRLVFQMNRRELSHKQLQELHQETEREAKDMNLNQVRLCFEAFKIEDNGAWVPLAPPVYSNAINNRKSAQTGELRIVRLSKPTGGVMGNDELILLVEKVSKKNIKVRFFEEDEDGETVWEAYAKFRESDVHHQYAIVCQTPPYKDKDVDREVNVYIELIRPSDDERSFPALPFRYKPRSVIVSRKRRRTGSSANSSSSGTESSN

GST-Aq-NF-kB = biological target: T6, GST-Aq-NF-kB (Amphimedon queenslandica, UniProt A9Y5G7 2-389)
T6 sequence: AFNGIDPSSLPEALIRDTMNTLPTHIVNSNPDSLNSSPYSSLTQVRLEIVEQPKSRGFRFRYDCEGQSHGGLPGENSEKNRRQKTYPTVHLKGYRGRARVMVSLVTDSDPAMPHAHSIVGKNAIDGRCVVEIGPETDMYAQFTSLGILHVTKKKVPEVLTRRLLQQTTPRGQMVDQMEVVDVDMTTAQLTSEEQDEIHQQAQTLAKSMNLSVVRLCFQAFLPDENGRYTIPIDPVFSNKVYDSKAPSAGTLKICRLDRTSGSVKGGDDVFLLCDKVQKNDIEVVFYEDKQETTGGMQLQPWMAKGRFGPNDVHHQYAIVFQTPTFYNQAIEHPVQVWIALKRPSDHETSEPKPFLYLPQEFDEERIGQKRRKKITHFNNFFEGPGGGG

GST-Hu-p50 = GST-Hu-p50 (Homo sapiens, UniProt P19838 7-356)
Chain of GST-Hu-p50 (P19838 7-356): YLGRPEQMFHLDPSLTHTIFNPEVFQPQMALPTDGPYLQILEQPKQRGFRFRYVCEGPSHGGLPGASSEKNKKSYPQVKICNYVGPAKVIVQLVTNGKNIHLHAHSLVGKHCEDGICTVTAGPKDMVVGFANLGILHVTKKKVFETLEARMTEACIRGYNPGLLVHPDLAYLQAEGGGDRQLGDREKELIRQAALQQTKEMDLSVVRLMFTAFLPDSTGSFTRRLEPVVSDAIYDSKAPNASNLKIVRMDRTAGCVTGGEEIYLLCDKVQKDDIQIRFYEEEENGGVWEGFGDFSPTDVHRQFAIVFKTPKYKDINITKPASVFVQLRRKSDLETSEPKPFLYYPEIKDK

CCGATTAACATCAGGGGGGAAACTGATGTTAATCGGGTCTTGATTCGCTTGACGCTGCTG
binding signal (GST-Ap-NF-kB RHD): 7.64 z-score | binding signal [1]: 7.15 z-score | binding signal [2]: 8.2 z-score | binding signal (GST-Co-NF-kB): 11.1 z-score | binding signal (GST-Dm-Relish): 5.47 z-score | binding signal (GST-Aq-NF-kB): 5.87 z-score | binding signal (GST-Hu-p50): 6.97 z-score

CCGATTAACATCAGGGGGATGCATGATGTTAATCGGGTCTTGATTCGCTTGACGCTGCTG
binding signal (GST-Ap-NF-kB RHD): 4.72 z-score | binding signal [1]: 4.49 z-score | binding signal [2]: 5.56 z-score | binding signal (GST-Co-NF-kB): 4.12 z-score | binding signal (GST-Dm-Relish): 3.39 z-score | binding signal (GST-Aq-NF-kB): 3.86 z-score | binding signal (GST-Hu-p50): 4.84 z-score

CCGATTAACATCAACAATTTCCCTGATGTTAATCGGGTCTTGATTCGCTTGACGCTGCTG
binding signal (GST-Ap-NF-kB RHD): 3.9 z-score | binding signal [1]: 5.04 z-score | binding signal [2]: 6.92 z-score | binding signal (GST-Co-NF-kB): 4.63 z-score | binding signal (GST-Dm-Relish): 2.52 z-score | binding signal (GST-Aq-NF-kB): 4.15 z-score | binding signal (GST-Hu-p50): 4.08 z-score

CCGATTAACATCAAAAGATCCCCTGATGTTAATCGGGTCTTGATTCGCTTGACGCTGCTG
binding signal (GST-Ap-NF-kB RHD): 8.32 z-score | binding signal [1]: 8.42 z-score | binding signal [2]: 9.3 z-score | binding signal (GST-Co-NF-kB): 5.39 z-score | binding signal (GST-Dm-Relish): 9.75 z-score | binding signal (GST-Aq-NF-kB): 7.5 z-score | binding signal (GST-Hu-p50): 6.41 z-score

CCGATTAACATCAAGAAATTCCCTGATGTTAATCGGGTCTTGATTCGCTTGACGCTGCTG
binding signal (GST-Ap-NF-kB RHD): 5.84 z-score | binding signal [1]: 8.19 z-score | binding signal [2]: 8.01 z-score | binding signal (GST-Co-NF-kB): 4.57 z-score | binding signal (GST-Dm-Relish): 5.32 z-score | binding signal (GST-Aq-NF-kB): 6.81 z-score | binding signal (GST-Hu-p50): 5.84 z-score

CCGATTAACATCACAAAACCCCCTGATGTTAATCGGGTCTTGATTCGCTTGACGCTGCTG
binding signal (GST-Ap-NF-kB RHD): 9.76 z-score | binding signal [1]: 9.02 z-score | binding signal [2]: 10.5 z-score | binding signal (GST-Co-NF-kB): 3.3 z-score | binding signal (GST-Dm-Relish): 10.4 z-score | binding signal (GST-Aq-NF-kB): 7.82 z-score | binding signal (GST-Hu-p50): 8.21 z-score
